{"source": "PubChem BioAssay AID434962", "about": "(The Scripps Research Institute Molecular Screening Center, 2010)", "note": "Hit rate of the full screen: of about 320,000 compounds, about 1,300 (0.41%) were called active. This excerpt belongs to a sample that is enriched for actives. Unmarked numbers belong to inactive results.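 How the source made its calls: active means percent inhibition above the average of all tested compounds plus 3 SD, set per screening campaign (cut at about 16% in these data); inactive means the rest.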", "data": [{"target": "Insulin-degrading enzyme (Homo sapiens) (UniProt P14735)", "sequence (P14735 whole entry, looked up)": "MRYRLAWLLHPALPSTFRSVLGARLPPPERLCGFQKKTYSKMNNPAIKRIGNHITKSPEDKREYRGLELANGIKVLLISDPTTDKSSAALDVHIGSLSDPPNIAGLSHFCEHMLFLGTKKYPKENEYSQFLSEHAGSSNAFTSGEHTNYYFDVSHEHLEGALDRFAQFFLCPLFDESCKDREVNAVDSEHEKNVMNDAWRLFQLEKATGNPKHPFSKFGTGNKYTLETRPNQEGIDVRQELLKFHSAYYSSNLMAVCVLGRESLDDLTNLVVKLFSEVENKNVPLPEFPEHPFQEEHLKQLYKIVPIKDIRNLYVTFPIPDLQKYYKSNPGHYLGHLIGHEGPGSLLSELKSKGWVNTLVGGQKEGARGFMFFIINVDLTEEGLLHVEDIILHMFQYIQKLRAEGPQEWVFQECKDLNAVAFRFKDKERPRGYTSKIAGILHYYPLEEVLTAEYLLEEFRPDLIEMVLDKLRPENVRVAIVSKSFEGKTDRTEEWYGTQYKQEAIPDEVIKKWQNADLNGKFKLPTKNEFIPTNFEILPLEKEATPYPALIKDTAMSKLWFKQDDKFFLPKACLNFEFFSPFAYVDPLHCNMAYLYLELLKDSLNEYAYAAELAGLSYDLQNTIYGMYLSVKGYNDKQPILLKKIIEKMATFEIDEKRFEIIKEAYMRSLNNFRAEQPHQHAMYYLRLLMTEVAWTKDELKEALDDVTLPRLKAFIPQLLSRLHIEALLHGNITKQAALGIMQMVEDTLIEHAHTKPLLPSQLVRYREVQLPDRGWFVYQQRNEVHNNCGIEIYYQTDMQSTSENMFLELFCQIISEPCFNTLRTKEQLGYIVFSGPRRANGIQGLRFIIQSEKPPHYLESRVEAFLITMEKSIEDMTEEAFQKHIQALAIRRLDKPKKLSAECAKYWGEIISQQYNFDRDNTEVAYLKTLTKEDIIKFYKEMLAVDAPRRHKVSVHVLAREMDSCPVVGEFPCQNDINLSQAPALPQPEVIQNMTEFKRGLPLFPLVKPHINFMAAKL", "experiment": "human IDE inhibitors in live cells, primary screen, fluorescence polarization, HEK cells, FAbetaB substrate (AID 434962);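 further: IDE supplied by intact live HEK cells; FP after avidin binding of uncleaved biotin substrate so inhibition keeps polarization high; 0% = DMSO wells and 100% = 60 µM reference IDE inhibitor Ii1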", "conditions": "FAbetaB cleavage, at 5.59 µM, stronger effect = higher value", "values": [{"compound": "COc1ccc2c(c1)c1nc3n(c(=O)c1n2CC(=O)Nc1ccccc1)CCS3", "inhibition": "-0.03%"}, {"compound": "Cc1cc2nc3c(=O)n(Cc4ccccc4)c(=O)[nH]c3nc2cc1N", "inhibition": "20.4% (active)"}, {"compound": "CCN1CCCC1Cn1cnc2c([nH]c3cc(OC)ccc32)c1=O", "note": "(stereo not drawn)", "inhibition": "6.02%"}, {"compound": "CC1C(=O)Nc2ccc(S(=O)(=O)N3CCN(c4ccccc4F)CC3)cc2NC1=O", "note": "(stereo not drawn)", "inhibition": "1.3%"}, {"compound": "O=C(OCC(=O)N1CCCCC1)c1ccc(OC(F)(F)F)cc1", "inhibition": "7.21%"}, {"compound": "C[n+]1ccc(/C=C/c2c[nH]c3ccccc23)cc1", "inhibition": "23.9% (active)"}, {"compound": "CCC(=C/c1sc2ccc3ccccc3c2[n+]1C)/C=C1\\Sc2ccc3ccccc3c2N1C", "inhibition": "50.5% (active)"}, {"compound": "COc1cc(/C=C(\\C#N)c2nc3ccccc3[nH]2)ccc1O", "inhibition": "121% (active)"}, {"compound": "CC1(C)Cc2cccc(OCC(=O)NCc3ccccc3)c2O1", "inhibition": "0.56%"}, {"compound": "O=C(CCc1ccc(S(=O)(=O)N2CCOCC2)cc1)Nc1ccc2ccccc2c1", "inhibition": "26.8% (active)"}, {"compound": "O=C1Nc2ccccc2/C1=C/c1ccnc2ccccc12", "inhibition": "6.65%"}, {"compound": "COc1cccc(CNC(=O)COc2cc(O)c3c(c2)OC(C)(C)CC3=O)c1", "inhibition": "0.91%"}, {"compound": "Cc1cc(Cl)ccc1OCCCC(=O)NCc1ccccn1", "inhibition": "-0.14%"}, {"compound": "CCc1nn(CCCC(=O)Nc2ccc(C)c(C)c2)c(=O)c2cc3occc3n12", "inhibition": "1.46%"}, {"compound": "CC(C)(C)OC(=O)N[C@H](C(=O)OC(C)(C)C)c1ccc(Br)cc1", "inhibition": "2.45%"}, {"compound": "N#C/C(=C\\c1ccc(N2CCOCC2)o1)C(=O)N1CCOCC1", "inhibition": "20.9% (active)"}, {"compound": "COc1ccc(N(C(=O)c2cccnc2)S(=O)(=O)c2ccc(OC)c(OC)c2)cc1", "inhibition": "-4.14%"}, {"compound": "CN(C(=O)COC(=O)c1cc(-c2ccco2)nc2ccccc12)C1CCS(=O)(=O)C1", "note": "(stereo not drawn)", "inhibition": "-3.18%"}, {"compound": "CC(=O)Oc1cccc(C(=O)Nc2ccccc2NC(=O)c2cccc(OC(C)=O)c2)c1", "inhibition": "-2.81%"}, {"compound": "CCCCn1c(SCc2ncc(-c3ccccc3)o2)nc2cc(S(N)(=O)=O)ccc21", "inhibition": "2.94%"}, {"compound": "O=C(NNS(=O)(=O)c1c(F)cc(F)c(Cl)c1F)C12CC3CC(CC(C3)C1)C2", "inhibition": "-2.1%"}, {"compound": "Cc1cc2c(=O)n(C)c(SCC(=O)c3cc4ccccc4o3)nc2s1", "inhibition": "1.59%"}, {"compound": "O=C(O)c1ccccc1C(=O)NC1=NN(c2ccccc2)CC1", "inhibition": "-0.6%"}, {"compound": "C=CCC1=C/C(=C\\c2c(N)n3nc(CC(=O)N4CCOCC4)sc3nc2=O)C=C(OC)C1=O", "inhibition": "68.9% (active)"}, {"compound": "COc1cc(C(=O)NCC(=O)N2CC=C(c3ccccc3)CC2)cc(OC)c1OC", "inhibition": "-2.8%"}, {"compound": "CC1=CC(C)(C)Nc2ccc(OC(=O)C(Cc3ccccc3)N3C(=O)C4CCCCC4C3=O)cc21", "note": "(stereo not drawn)", "inhibition": "-5.52%"}, {"compound": "COCCCNC(=O)/C=C/c1ccc(OCc2c(F)cccc2Cl)cc1", "inhibition": "11.8%"}, {"compound": "CC(=O)Nc1ccc(/C=C/C(=O)c2ccccc2)cc1", "inhibition": "1.53%"}, {"compound": "O=C(CSc1nnc(CNC(=O)c2ccc(F)cc2)o1)Nc1ccc2c(c1)OCO2", "inhibition": "1.15%"}, {"compound": "CCOC(=O)/C(C#N)=C/c1ccc(N2CCN(Cc3ccccc3)CC2)cc1", "inhibition": "3.39%"}, {"compound": "CCCN(CCC)S(=O)(=O)c1ccc(C(=O)N2CC3CCC(CC3)C2)cc1", "inhibition": "-1.85%"}, {"compound": "CCOc1cc2c(Cl)ncnc2c(OCC)c1OCC", "inhibition": "17.1% (active)"}, {"compound": "CCOc1cc(/C=C2/C(=N)N3OC(C)=CC3=NC2=O)ccc1OC", "inhibition": "0.06%"}, {"compound": "CNC(=O)/C(C#N)=C/c1c(F)cccc1Cl", "inhibition": "-1.39%"}, {"compound": "CCc1ccccc1N(CC(=O)N1CCN(c2ccccc2F)CC1)S(C)(=O)=O", "inhibition": "-4%"}, {"compound": "C=CCSc1nc2c(c(=O)[nH]c(=O)n2C)n1Cc1ccccc1", "inhibition": "-11.6%"}, {"compound": "O=C(COC(=O)CCc1ccc(S(=O)(=O)N2CCOCC2)cc1)Nc1cccc(Cl)c1", "inhibition": "1.15%"}, {"compound": "CCOc1ccc(NC(=O)CN(C)CC(=O)Nc2cccc(Cl)c2C)cc1OCC", "inhibition": "1.24%"}, {"compound": "CC1=CC2=NC(=O)/C(=C/c3coc4ccccc4c3=O)C(=N)N2O1", "inhibition": "62.1% (active)"}, {"compound": "COc1ccc(NS(=O)(=O)c2cc3c(cc2C)N(C(C)=O)CCO3)cc1", "inhibition": "2.34%"}, {"compound": "CCC(C)N(C(=O)COC(=O)c1nc(Cl)ccc1Cl)C1CCS(=O)(=O)C1", "note": "(stereo not drawn)", "inhibition": "1.33%"}, {"compound": "Cc1c(C(=O)Nc2cccc(S(=O)(=O)N3CCOCC3)c2)oc2ccccc12", "inhibition": "-1.96%"}, {"compound": "Cc1c(C(=O)Nc2cccc(-c3nnc4n3CCCCC4)c2)oc2ccccc12", "inhibition": "17.2% (active)"}, {"compound": "Cc1nnc(Sc2nc3c(c(=O)[nH]c(=O)n3C)n2Cc2ccccc2)s1", "inhibition": "1.7%"}, {"compound": "COc1c(Br)cc2c(C)c(C(=O)N3CCOCC3)oc2c1Br", "inhibition": "3.66%"}, {"compound": "CCOC(=O)CC1C(=O)NCCN1c1nc2c(C)cccn2c(=O)c1/C=C1\\SC(=S)N(C(C)CC)C1=O", "note": "(stereo not drawn)", "inhibition": "114% (active)"}, {"compound": "Cc1ccccc1-n1c(C)cc(/C=N/NC(=O)c2ccc(CN3CCOCC3)cc2)c1C", "inhibition": "-1.59%"}, {"compound": "COc1ccc(/C=C2\\SC(=S)N(CCCC(=O)NC3CCCC3)C2=O)cc1OC", "inhibition": "-2.87%"}, {"compound": "CCc1ccc(N(CC(=O)NCc2cccnc2)S(=O)(=O)c2ccccc2)cc1", "inhibition": "8.22%"}, {"compound": "O=C(C1=C[C@H](c2coc3ccccc3c2=O)C[C@H](OCc2ccc(CO)cc2)O1)N1CCN(Cc2ccccc2)CC1", "inhibition": "18.4% (active)"}, {"compound": "Cn1cccc1C(=O)NNC(=O)COc1ccc(Br)cc1", "inhibition": "2.25%"}, {"compound": "CC(C)(C)C(=O)Nc1c(Br)c(C2CC2)nn1-c1ccccc1", "inhibition": "0.92%"}, {"compound": "O=C(CN1C(=O)C2C3CCC(C3)C2C1=O)Oc1ccc2ccccc2c1", "note": "(stereo not drawn)", "inhibition": "-0.24%"}, {"compound": "CS(=O)(=O)N(Cc1ccccc1Cl)c1ccc(C(=O)NCc2cccnc2)cc1", "inhibition": "12.1%"}, {"compound": "CCN1/C(=C/c2ccc3ccc(C)cc3[n+]2CC)Sc2ccccc21", "inhibition": "31.9% (active)"}, {"compound": "FC(F)(F)Oc1ccc(-c2cn3cccnc3n2)cc1", "inhibition": "6.48%"}, {"compound": "O=C(C1=C[C@H](c2coc3ccccc3c2=O)C[C@H](OCc2ccc(CO)cc2)O1)N1CCOCC1", "inhibition": "4.19%"}, {"compound": "CCCc1cc(=O)oc2c(C)c(OCC(=O)N3CCC(C(=O)O)CC3)ccc12", "inhibition": "0.15%"}]}]}
